Sampled rows, rich in hits. Any-hit rate of the full collection: about 0.5%.
TRb SRC2 PPI – qHTS for Inhibitors of the Interaction of Thyroid Hormone Receptor and Steroid Receptor Coregulator 2. AID 1469, 2008. TRbeta-SRC2 peptide binding, fluorescence polarization; receptor liganded with 1 µM T3. Thyroid hormone receptor beta (Homo sapiens), P10828. 280,000 tested, 0.065% active. Potency, µM (top dose mostly 106 µM), for inactives: at the highest dose activity change, negative = inhibition, hits mostly inhibitors; active = well fitted inhibition curve with a large enough effect; inconclusive = small, poorly fitted or top-dose-only effect, or effect the other way;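 also: potency is read from the fitted curve at half-maximal effect; plate controls were bound peptide for no effect and peptide without receptor for full effect; nearly all actives have a fitted effect of over 50% in size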
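Read-out is fluorescence polarization (555 nm excitation, 632 nm emission) of a Texas Red SRC2 coactivator peptide; loss of signal reflects blocked binding to human TRb ligand-binding domain in the presence of 1 uM T3.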
RGS12 GoLoco inh – qHTS Assay for Inhibitors of RGS12 GoLoco Motif Activity (Red Fluorophore). Guanine nucleotide-binding protein G(i) subunit alpha-1 (Homo sapiens), P63096. Gai1:RGS12 GoLoco peptide FP, rhodamine, 10 min. Potency, µM (series often up to 61.6 µM), inactives show at the top dose activity, negative = inhibition, most hits filed as inhibitors. 230,000 tested, 0.44% active. AID 880, 2007; active = well fitted inhibition curve with a large enough effect, not every such curve was filed as active; inactive = no such curve, though single readings can be large or run the other way; also: potency is read from the fitted curve at half-maximal effect; % is scaled to controls: 0 for no effect and ±100 for the full control effect; nearly all actives have a fitted effect of over 30% in size
CXXC DNA block – qHTS Fluorescence Polarization Assay for Inhibitors of MLL CXXC domain - DNA interaction | 290,000 tested, 0.037% active | Histone-lysine N-methyltransferase 2A (Homo sapiens), Q03164 | MLL-CXXC / FITC-HOXA9 DNA fluorescence polarization | Potency, µM (titrated, usually from 115 µM), for inactives: at the top dose activity change, negative = inhibition, usual class: inhibitors | AID 2662, 2010; active = well fitted inhibition curve with a large enough effect in the polarisation, with a control signal flat, not every such curve was filed as active; inconclusive = small, poorly fitted or top-dose-only effect, or effect the other way, or a change in a side signal; inactive = no such curve, though single readings can be large or run the other way; the % refers to the polarisation; also: potency is read from the fitted curve at half-maximal effect
Target sequence (Q03164 whole entry, looked up, the tested form may be a part): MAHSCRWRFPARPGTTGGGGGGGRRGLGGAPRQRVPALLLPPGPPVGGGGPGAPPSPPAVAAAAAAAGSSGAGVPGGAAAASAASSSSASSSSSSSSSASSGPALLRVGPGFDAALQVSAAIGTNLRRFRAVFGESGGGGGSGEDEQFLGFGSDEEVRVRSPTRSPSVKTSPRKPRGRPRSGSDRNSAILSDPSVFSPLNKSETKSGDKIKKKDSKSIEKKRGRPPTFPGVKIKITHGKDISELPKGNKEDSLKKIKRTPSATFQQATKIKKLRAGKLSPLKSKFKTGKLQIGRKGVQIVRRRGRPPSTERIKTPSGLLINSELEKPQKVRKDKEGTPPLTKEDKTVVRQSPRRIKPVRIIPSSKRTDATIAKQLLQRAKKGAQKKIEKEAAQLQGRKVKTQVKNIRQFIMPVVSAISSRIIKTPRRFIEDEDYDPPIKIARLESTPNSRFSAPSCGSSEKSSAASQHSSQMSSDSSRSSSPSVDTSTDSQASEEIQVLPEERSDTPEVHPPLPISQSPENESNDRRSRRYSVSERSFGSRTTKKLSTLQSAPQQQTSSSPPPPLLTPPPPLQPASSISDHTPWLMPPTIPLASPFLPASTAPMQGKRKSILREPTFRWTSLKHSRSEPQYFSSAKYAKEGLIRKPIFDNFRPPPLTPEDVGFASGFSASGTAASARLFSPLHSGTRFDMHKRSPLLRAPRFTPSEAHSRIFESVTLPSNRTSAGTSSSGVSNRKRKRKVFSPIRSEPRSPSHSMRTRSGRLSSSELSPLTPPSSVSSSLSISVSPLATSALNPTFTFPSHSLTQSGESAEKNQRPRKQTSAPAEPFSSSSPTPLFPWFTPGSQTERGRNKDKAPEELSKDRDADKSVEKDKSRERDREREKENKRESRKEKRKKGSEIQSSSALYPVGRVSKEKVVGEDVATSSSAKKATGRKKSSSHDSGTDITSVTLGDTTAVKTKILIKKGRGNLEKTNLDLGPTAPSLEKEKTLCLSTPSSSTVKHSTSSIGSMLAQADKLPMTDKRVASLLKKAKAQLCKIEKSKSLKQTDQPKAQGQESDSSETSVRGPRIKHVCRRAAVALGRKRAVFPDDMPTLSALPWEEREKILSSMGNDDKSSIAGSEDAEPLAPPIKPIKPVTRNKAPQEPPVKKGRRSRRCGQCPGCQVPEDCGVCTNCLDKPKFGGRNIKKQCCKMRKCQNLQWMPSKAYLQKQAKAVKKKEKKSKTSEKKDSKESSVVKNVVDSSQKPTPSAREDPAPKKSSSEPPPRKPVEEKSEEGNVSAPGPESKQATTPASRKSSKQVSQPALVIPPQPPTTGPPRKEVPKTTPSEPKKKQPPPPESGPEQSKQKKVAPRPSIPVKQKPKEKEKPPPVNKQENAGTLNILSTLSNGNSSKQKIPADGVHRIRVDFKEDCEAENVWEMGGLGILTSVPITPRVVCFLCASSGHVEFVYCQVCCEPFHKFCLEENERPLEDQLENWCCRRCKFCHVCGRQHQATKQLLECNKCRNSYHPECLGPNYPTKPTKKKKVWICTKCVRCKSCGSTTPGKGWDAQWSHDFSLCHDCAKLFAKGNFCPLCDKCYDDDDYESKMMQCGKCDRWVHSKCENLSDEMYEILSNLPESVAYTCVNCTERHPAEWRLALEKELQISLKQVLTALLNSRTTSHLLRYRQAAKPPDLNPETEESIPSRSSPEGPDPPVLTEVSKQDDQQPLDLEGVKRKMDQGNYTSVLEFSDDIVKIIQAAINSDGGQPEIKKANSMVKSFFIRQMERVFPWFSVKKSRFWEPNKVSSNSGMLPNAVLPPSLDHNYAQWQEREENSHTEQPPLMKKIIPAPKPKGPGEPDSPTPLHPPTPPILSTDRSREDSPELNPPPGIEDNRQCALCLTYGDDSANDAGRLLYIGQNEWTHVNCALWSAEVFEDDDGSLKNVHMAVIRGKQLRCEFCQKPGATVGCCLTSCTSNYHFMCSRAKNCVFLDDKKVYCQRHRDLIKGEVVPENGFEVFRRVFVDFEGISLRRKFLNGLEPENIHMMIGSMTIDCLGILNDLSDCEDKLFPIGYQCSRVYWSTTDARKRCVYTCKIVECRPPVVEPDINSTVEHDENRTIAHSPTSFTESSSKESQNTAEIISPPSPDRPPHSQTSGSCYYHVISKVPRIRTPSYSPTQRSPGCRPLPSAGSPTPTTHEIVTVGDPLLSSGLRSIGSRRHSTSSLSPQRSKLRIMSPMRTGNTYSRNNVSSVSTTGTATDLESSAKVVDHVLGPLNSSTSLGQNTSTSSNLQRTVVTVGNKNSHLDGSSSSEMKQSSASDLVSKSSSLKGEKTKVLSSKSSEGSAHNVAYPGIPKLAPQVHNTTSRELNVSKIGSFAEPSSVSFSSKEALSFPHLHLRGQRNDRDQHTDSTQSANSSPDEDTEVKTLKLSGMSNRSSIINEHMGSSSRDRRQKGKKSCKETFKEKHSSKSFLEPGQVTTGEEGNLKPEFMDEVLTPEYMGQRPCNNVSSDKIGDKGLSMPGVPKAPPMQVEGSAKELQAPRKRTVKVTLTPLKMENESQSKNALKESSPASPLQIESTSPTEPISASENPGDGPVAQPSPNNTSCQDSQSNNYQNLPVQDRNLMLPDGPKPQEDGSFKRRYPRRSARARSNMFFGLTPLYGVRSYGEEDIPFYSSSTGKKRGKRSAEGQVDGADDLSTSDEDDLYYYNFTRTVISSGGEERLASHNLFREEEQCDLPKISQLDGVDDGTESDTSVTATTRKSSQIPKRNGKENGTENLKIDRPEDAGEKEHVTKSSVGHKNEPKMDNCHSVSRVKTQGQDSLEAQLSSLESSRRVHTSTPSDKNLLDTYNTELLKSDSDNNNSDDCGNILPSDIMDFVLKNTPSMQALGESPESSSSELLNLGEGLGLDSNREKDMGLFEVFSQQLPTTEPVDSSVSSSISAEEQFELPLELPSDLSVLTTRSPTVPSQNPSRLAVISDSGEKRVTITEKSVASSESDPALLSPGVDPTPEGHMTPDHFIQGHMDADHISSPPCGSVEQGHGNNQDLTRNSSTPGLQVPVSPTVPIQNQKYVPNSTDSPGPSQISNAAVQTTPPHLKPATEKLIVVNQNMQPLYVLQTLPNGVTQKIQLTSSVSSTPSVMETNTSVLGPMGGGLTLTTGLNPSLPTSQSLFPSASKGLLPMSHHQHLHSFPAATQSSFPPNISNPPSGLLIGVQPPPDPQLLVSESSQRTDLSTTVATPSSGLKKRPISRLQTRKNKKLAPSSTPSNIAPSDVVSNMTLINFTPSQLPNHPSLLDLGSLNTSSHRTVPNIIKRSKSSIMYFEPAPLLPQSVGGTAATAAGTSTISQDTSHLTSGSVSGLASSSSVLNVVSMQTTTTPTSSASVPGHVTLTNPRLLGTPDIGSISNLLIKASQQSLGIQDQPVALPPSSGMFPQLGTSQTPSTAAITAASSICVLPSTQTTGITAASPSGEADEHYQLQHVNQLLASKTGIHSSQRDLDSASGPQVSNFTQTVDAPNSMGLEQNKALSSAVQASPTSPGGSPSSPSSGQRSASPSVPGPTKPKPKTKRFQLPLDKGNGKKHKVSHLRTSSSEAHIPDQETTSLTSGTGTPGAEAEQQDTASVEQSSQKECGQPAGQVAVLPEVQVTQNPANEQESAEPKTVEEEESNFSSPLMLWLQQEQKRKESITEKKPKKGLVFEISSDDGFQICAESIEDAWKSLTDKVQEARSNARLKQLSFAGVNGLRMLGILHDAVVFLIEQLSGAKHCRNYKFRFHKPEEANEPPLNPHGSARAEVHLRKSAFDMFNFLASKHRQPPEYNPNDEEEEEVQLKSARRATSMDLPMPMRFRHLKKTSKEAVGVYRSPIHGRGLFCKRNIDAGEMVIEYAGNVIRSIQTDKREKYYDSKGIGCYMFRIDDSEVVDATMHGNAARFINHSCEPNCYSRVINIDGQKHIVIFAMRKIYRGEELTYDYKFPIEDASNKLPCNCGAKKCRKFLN
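Fluorescence polarization: 7 uM MLL-CXXC (stock) preincubated 5 min with compounds, then 50 nM fluorescein-HOX-A9 DNA (stock) added; 30 min ambient. Buffer 50 mM Tris-HCl pH 7.5, 50 mM NaCl, 1 mM DTT, 0.05% BSA.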
TexasRed fluor – Total Fluorescence Counterscreen for Inhibitors of the Interaction of Thyroid Hormone Receptor and Steroid Receptor Coregulator 2; TRb/SRC2 Texas Red total fluorescence interference; Potency, µM (titrated, usually from 106 µM), without a hit: at the top dose fluorescence change, negative = quenching; 280,000 tested, 0.29% active; active = well fitted curve in either direction with a large enough effect; inconclusive = small, poorly fitted or top-dose-only effect; also: potency is read from the fitted curve at half-maximal effect; % is scaled to controls: 0 for no effect and ±100 for the full control effect
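Flags fluorescent or light-absorbing compounds by total fluorescence, S + 2P, at 555 nm excitation and 632 nm emission. Mixture: 20 nM Texas Red SRC2 peptide, 0.6 uM human TRb LBD, 1 uM T3, 5% DMSO; compound exposure 5 h at ambient temperature.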
Menin-MLL FL inh – qHTS Assay for Inhibitors Targeting the Menin-MLL Interaction in MLL Related Leukemias: Competition With Fluorescein Labeled MLL-derived Peptide. FP activity change, % at 61.4 µM. 290,000 tested, under 10 active. AID 1766, 2009. Fluorescence polarization, fluorescein-MLL peptide displacement from menin; active = well fitted curve in the direction sought with a large enough effect in the polarisation, not every such curve was filed as active; inconclusive = small, poorly fitted or top-dose-only effect, or effect the other way, or a change in a side signal; inactive = no such curve, though single readings can be large or run the other way; the % refers to the polarisation; also: % of control where 0% means no effect
Menin-MLL TR inh – qHTS Assay for Inhibitors Targeting the Menin-MLL Interaction in MLL Related Leukemias: Competition With Texas Red Labeled MLL-derived Mutant Peptide. O00255. Menin + Texas Red MLL mutant peptide, fluorescence polarization. Potency, µM (top dose mostly 61.6 µM), for inactives: at the top dose FP activity change, negative = inhibition, usual class: inhibitors. 270,000 tested, 0.23% active; active = well fitted inhibition curve with a large enough effect in the polarisation, with a control signal flat, not every such curve was filed as active; inconclusive = small, poorly fitted or top-dose-only effect, or effect the other way, or a change in a side signal; inactive = no such curve, though single readings can be large or run the other way; the % refers to the polarisation; also: potency is read from the fitted curve at half-maximal effect; % of control where 0% means no effect
Starred values were filed as active, the others as inactive; u = inconclusive; x = no result shown; ! = a repeat was not active; [ ] = dose if it differs, or a comment.

SMILES | TRb SRC2 PPI | RGS12 GoLoco inh | CXXC DNA block | TexasRed fluor | Menin-MLL FL inh | Menin-MLL TR inh
O=C1C=CC(=O)c2c(O)cccc21 | u | -6% | x | 8.9µM*[quencher] | u | u
CC(C)[C@H]1C(=O)N2CCC[C@H]2[C@]2(O)O[C@](NC(=O)[C@@H]3C=C4c5cccc6[nH]cc(c56)C[C@H]4N(C)C3)(C(C)C)C(=O)N12 | -4% | 11µM* | u | -3% | u | u
COc1c(O)c2c(=O)cc(OC)c3c4c(OC)cc(=O)c5c(O)c(OC)c(C[C@@H](C)OC(=O)c6ccccc6)c(c(c1C[C@@H](C)OC(=O)Oc1ccc(O)cc1)c23)c54 | -28% | 16µM* | x | u | x | x
CC(=O)[O][Hg][c]1ccccc1 | -8%[201 µM] | 1.6µM*! | 6% | 3%[201 µM] | -8 | 0%
O=C1C=Cc2ccccc2C1=O | u | -22% | -4% | u | u | u
CCCCOP(=O)(O)OCCCC | 6%[201 µM] | x | x | 3%[201 µM] | x | x
CCOC(=O)C1CCCN(c2ccc([N+](=O)[O-])c3nonc23)C1 (configuration not stated) | u | 16µM* | u | 50µM*[fluorescent] | u | u
CN1C[C@H](CO)C=C2c3cccc4[nH]cc(c34)C[C@H]21 | -5% | 13µM* | 16% | 0% | 1 | 1%
CC1(C)C(C(=O)OC(C#N)c2cccc(Oc3ccccc3)c2)C1(C)C (configuration not stated) | 0%[201 µM] | x | x | -1%[201 µM] | x | x
O=C(O)CCn1cc(C=C2C(=O)NC(=S)NC2=O)c(-c2cc3ccccc3oc2=O)n1 | 8% | 140% | 14% | -1% | u | 11%
CCC[N+]12CCC(CC1)C(=C(c1ccccc1)c1ccccc1)C2 | -12% | 7% | 1% | -4% | -10 | 4%
C[C@H]1CC[C@@]2(NC1)O[C@@H]1C[C@@H]3[C@@H]4CC=C5C[C@@H](O)CC[C@]5(C)[C@@H]4CC[C@]3(C)[C@H]1[C@@H]2C | x | 4%[14.2 µM] | x | x | x | x
CC1CC[C@@]2(NC1)OC1CC3C4CC[C@@H]5CC(O)CC[C@@]5(C)C4CC[C@]3(C)C1C2C (some centres not stated) | -1% | 32µM* | -3% | -1% | 2 | -23%
COc1cc2c(cc1OC)-c1c(O)c(OC)cc3c1[C@H](C2)N(C)CC3 | 40µM* | 11µM* | x | u | u | u
Brc1c(Br)c(Br)c(Br)c(Br)c1Br | -4%[201 µM] | x | x | -3%[201 µM] | x | x
CCOP(=S)(OCC)Oc1ccc(S(C)=O)cc1 (configuration not stated) | -5%[201 µM] | x | x | -1%[201 µM] | x | x
CC(C)C(C(=O)OC(C#N)c1cccc(Oc2ccccc2)c1)c1ccc(Cl)cc1 (configuration not stated) | 9%[201 µM] | x | x | 0%[201 µM] | x | x
C[CH2][Hg][S]c1ccccc1C(=O)O | -10%[201 µM] | 28µM* | -17% | -4%[201 µM] | -12 | 2%
Cc1ccc(N2C(=O)NC(=O)/C(=C/c3cnc(-c4ccccc4)nc3)C2=O)cc1C | -5% | 85% | -9% | 4% | u | 22%
CCC[CH2][Sn]([CH2]CCC)[CH2]CCC | 1%[201 µM] | x | x | 2%[201 µM] | x | x
Clc1cccc(N2CCNCC2)c1 | 8.9µM*! | -13% | 5% | 28µM*![fluorescent] | 0 | -3%
O=C(CCN1CCN(CCO)CC1)N1c2ccccc2Sc2ccc(C(F)(F)F)cc21 | 0% | x | 4% | -3% | -4 | u
COC(=O)C(C)Oc1ccc(Oc2ccc(Cl)cc2Cl)cc1 (configuration not stated) | 3%[201 µM] | x | x | 2%[201 µM] | x | x
CCOP(=O)(OCC)Oc1ccc([N+](=O)[O-])cc1 | 7%[201 µM] | x | x | -4%[201 µM] | x | x
CN(N=O)c1ccc(O)c(O)c1 | -28% | 4.5µM* | u | u | -4 | u
SMILES | TRb SRC2 PPI | RGS12 GoLoco inh | CXXC DNA block | TexasRed fluor | Menin-MLL FL inh | Menin-MLL TR inh
CCOP(=S)(OCC)Oc1cnc2ccccc2n1 | 4%[201 µM] | x | x | 2%[201 µM] | x | x
CN(C)C1C(=O)C(C(N)=O)=C(O)[C@@]2(O)C(=O)C3=C(O)c4c(O)cccc4[C@](C)(O)C3C(O)C12 (some centres not stated) | 4% | -4% | x | -17% | u | -3%
O=Cc1cccc(Oc2ccccc2)c1 | 5%[201 µM] | x | x | -5%[201 µM] | x | x
CCN1C(=O)C(=C/C=C/c2ccco2)C(=O)N(CC)C1=S | u | -55% | u | 28µM*[fluorescent] | u | u
O=C(NC(=O)c1c(F)cccc1F)Nc1ccc(Cl)c(Oc2ncc(C(F)(F)F)cc2Cl)c1 | 3% | x | 3% | -2% | -3 | 4%
O=C1NC(=O)N(c2ccc3c(c2)OCO3)C(=O)/C1=C/c1ccc(N2CCCCC2)o1 | -1% | 46% | u | 3% | u | -7%
CN(C)[C@@H]1C(=O)C(C(N)=O)=C(O)[C@@]2(O)C(=O)C3=C(O)c4c(O)cccc4[C@@](C)(O)[C@H]3[C@H](O)[C@@H]12 | u | -33% | -7% | 16µM*![quencher] | u | u
CC(=O)O[C@H]1C(=O)[C@@]2(C)C([C@H](OC(=O)c3ccccc3)[C@]3(O)C[C@H](OC(=O)[C@H](O)[C@@H](NC(=O)c4ccccc4)c4ccccc4)C(C)=C1C3(C)C)[C@]1(OC(C)=O)CO[C@@H]1C[C@@H]2OC(=O)[C@H](C)NC(=O)c1ccc(-c2c3ccc(=O)cc-3oc3cc(O)ccc23)c(C(=O)O)c1 (some centres not stated) | -1%[11.2 µM] | 2µM* | x | 20%[11.2 µM] | u | 13%[11.7 µM]
c1cc(CCN2CCCC2)ccn1 | -9% | 7.1µM* | -3% | -5% | 0 | x
NC1=NC([S][Hg][c]2ccc(N)cc2)c2ncn([C@@H]3O[C@H](CO)[C@@H](O)[C@@H]3O)c2N1 (some centres not stated) | x | 0.5µM* | x | x | x | x
CC[n+]1c(-c2ccccc2)c2cc(N)ccc2c2ccc(N)cc21 | 35µM*! | 5.6µM* | u | 45µM*![fluorescent] | x | x
O=C(O)CN1CCN(CC(=O)O)CC(=O)[O][Hg][O]C(=O)C1 | x | 0.45µM* | x | x | x | x
O=C(Nc1ccc(F)cc1F)c1cccnc1Oc1cccc(C(F)(F)F)c1 | -2% | 3% | 1% | 2% | -1 | 32µM*
O=C1NC(=O)N(c2cccc(Cl)c2)C(=O)/C1=C\c1ccc(Sc2nc3ccccc3[nH]2)o1 | u | -43% | u | 22µM*[fluorescent] | u | u
CC(C)=C[C@@H]1[C@@H](C(=O)OCN2C(=O)C3=C(CCCC3)C2=O)C1(C)C | 5%[201 µM] | x | x | -2%[201 µM] | x | x
C[Si](Cn1cncn1)(c1ccc(F)cc1)c1ccc(F)cc1 | -1%[201 µM] | x | x | -1%[201 µM] | x | x

Screens from PubChem BioAssay.
